Rab9 promoter act: activators of Rab9 promoter; Huh7 Rab9 promoter-luciferase reporter, luminescence, 24 h; Potency, µM (doses to about 9.22 µM), for the others: at the highest dose activation, negative = inhibition, actives largely listed as activators; 320,000 tested, 2.8% active; further: % of control where 0% means no effect; nearly all actives have a fitted effect of over 60% in size
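Luciferase signal after 10 min detection reagent at ambient indicates Rab9 promoter upregulation; stably transfected Huh7 cells were treated 24 h with compound in DMSO at 37 °C, 5% CO2.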
Luc counter: blocks Kinase-Glo luciferase, a counter-screen artifact | Kinase-Glo luciferase, ATP luminescence, 8 min | Potency, µM (titrated, usually from 38.3 µM), inactives show at the top dose activity change, negative = inhibition, hits mostly inhibitors | 200,000 tested, 0.28% active | AID 1379; further: on the % scale 0 is the no-effect control and ±100 the full control effect; nearly all actives have a fitted effect of over 60% in size
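Compounds were added to a substrate mix at pH 7.2 (50 mM imidazole, 10 uM ATP, within the enzyme's linear range), followed by Kinase-Glo detection reagent; luminescence was measured after 8 minutes at ambient temperature.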
FLuc counter: counter-screen for miR-21 project: firefly luciferase inhibitors or activators | P08659 | purified FLuc, Km substrates, luminescence inhibition | Potency, µM (highest dose often 57.5 µM), for inactives: top-dose activity change, negative = inhibition, usual class: inhibitors | 360,000 tested, 6.9% active;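 further: plate controls were vehicle for no effect and reference inhibitor for full effect; nearly all actives have a fitted effect of over 55% in size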
Target sequence (P08659 whole entry, looked up): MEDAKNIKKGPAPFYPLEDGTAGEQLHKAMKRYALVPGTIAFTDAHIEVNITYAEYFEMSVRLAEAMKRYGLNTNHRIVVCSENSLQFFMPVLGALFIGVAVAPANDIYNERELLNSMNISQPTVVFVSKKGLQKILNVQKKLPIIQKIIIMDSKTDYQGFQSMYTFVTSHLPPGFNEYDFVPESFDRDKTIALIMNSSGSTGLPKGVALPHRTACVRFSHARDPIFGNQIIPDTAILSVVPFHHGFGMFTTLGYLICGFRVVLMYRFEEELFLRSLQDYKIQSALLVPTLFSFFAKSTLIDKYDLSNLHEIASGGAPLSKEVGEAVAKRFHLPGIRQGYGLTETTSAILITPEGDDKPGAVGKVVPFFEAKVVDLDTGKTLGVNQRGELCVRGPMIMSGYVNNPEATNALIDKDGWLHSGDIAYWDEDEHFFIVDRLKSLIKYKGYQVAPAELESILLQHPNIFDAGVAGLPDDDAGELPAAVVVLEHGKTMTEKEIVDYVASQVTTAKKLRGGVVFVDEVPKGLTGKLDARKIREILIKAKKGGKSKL
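Biochemical qHTS of compounds, final roughly 60 µM downward over six points, against 10 nM purified firefly luciferase using Km concentrations of substrates (10 uM D-luciferin, 10 uM ATP) in Tris acetate pH 7.5 buffer; luminescence output.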
SMN2 splice enh: SMN2 splice variant enhancement. HEK293 SMN2-luciferase splicing reporter, luminescence, 30-36 h. Potency, µM (series often up to 46.1 µM), without a hit: at the top dose activity change, positive = activation, actives largely listed as activators. 210,000 tested, 2.8% active. AID 1458; further: % of control where 0% means no effect; nearly all actives have a fitted effect of over 55% in size
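HEK293 cells carry an SMN2 minigene-luciferase reporter in which exon 7 inclusion puts luciferase in frame. Cells were seeded at 2000 cells/well, attached for 10-12 hours, then exposed to compounds for 30-36 hours at 37C before ONE-Glo luminescence.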
ELG1 genotox: induces genotoxicity in HEK293T cells with luciferase-tagged ELG1; HEK293T ELG1-luciferase reporter, luminescence, 16 h; Potency, µM (top dose mostly 46 µM), inactives show at the top dose activity change, positive = activation, most hits filed as activators; 330,000 tested, 1.3% active; further: % of control where 0% means no effect; nearly all actives have a fitted effect of over 60% in size
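Genotoxic stress is detected as increased luminescence from luciferase-tagged ELG1 in HEK293T cells, measured with ONE-Glo after a 16 hr treatment at 37 °C.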
NPC1 prom act: activators of NPC1 promoter | Huh7 NPC1 promoter luciferase reporter, 24 h | Potency, µM (highest dose often 9.22 µM), for inactives: at the highest dose activation, most hits filed as activators | 320,000 tested, 2.4% active; further: % of control where 0% means no effect; nearly all actives have a fitted effect of over 60% in size
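Luminescence read-out of NPC1 promoter-driven luciferase in stably transfected Huh7 cells; compounds delivered in DMSO and left 24 h at 37C, 5% CO2, qHTS titration format.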
Starred values were filed as active, the others as inactive; ? = inconclusive; nt = no result shown; [ ] = another dose, or the depositor's remark. Compounds with a hit are over-represented: about 7.5% of the library has one in this group of screens. The call rests on the fitted dose curve; in most records, active means well fitted curve in the direction sought with a large enough effect; inconclusive means small, poorly fitted or top-dose-only effect, or another doubt; inactive means no such curve, though single readings can be large; an effect the other way counts as inactive or inconclusive. Potency means the concentration at half of the fitted maximal effect.

SMILES | Rab9 promoter act | Luc counter | FLuc counter | SMN2 splice enh | ELG1 genotox | NPC1 prom act
O=C(Nc1cccc(F)c1)c1ccc(-c2ccccc2Cl)o1 | -2% | -11% | 9.5µM* | 11µM* | ? | -2%
COc1ccc(NC(=O)/C=C/c2ccccc2)cn1 | 2.5µM* | -2% | 8.5µM* | 10%[1.84 µM] | ? | 3.5µM*
O=C(N/N=C/c1cccc(F)c1)c1ccc(Cl)cc1 | 3.2µM* | -2% | 2.4µM* | 16µM* | ? | 4µM*
O=C(CN1C(=O)C2(SCC(=O)N2c2cccc(Cl)c2)c2ccccc21)NCc1ccccc1 (stereo unspecified) | nt | nt | 5% | nt | nt | nt
COCc1nc(-c2ccc(-c3ccccc3)nc2OC)no1 | 4µM* | -2% | ? | 22µM* | 4% | ?
CN1CCN(S(=O)(=O)c2cccc(C(=O)Oc3ccc(Br)cc3F)c2)CC1 | -2% | nt | 2% | nt | 1% | -6%
O=C(CSc1nnc(-c2ccccc2F)n1C1CC1)NCc1ccco1 | -9% | nt | 2% | nt | 3% | -5%
O=C(NNC(=O)C1CC2CCC1C2)c1sc2ccccc2c1Cl (stereo unspecified) | ? | 1% | 24µM* | 22µM* | 19% | ?
O=C1CN(S(=O)(=O)c2cc(C(F)(F)F)ccc2Cl)CCN1 | -2% | nt | 13% | nt | -1% | -3%
COCCCNC(=O)CSc1nc2c(sc3ccccc32)c(=O)n1CCc1ccccc1 | nt | nt | -6% | nt | nt | nt
Cc1nn(C)c(C)c1CNC(=O)Nc1ccc(Cl)cc1 | 3.2µM* | 2% | ? | 27% | ? | ?
CN(C)S(=O)(=O)c1ccc(C(=O)OCC(=O)NCc2ccccc2)cc1 | 2% | -2% | 0% | -3% | 5% | -8%
COc1cccc(NC(=O)c2sc(NC(=O)c3ccncc3)nc2C)c1 | 0% | nt | 19µM* | nt | -4% | -2%
Cc1ccc(N=Nc2c(N)n(-c3ccccc3)[nH]c2=O)cc1 | ? | -11% | 4.8µM* | ? | ? | ?
CCCCONc1ncnc2nonc12 | 3% | -3% | 0% | -10% | -1% | -6%
CC(=O)Nc1nc(C)c(-c2csc(Nc3ccccn3)n2)s1 | 1.6µM* | -7% | 11µM* | 13µM* | 8% | 3.5µM*
Cc1ccc(-c2cc(C(=O)N3CCc4ccccc4C3)[nH]n2)cc1C | -1% | nt | -11% | nt | 14% | 13%
Cc1ccc(NC(=O)Cn2ccn(-c3ccc(F)c(F)c3)c(=O)c2=O)cc1C | nt | nt | -1% | nt | nt | nt
COC(=O)c1ccc(NS(=O)(=O)c2ccc(-c3cc(C)no3)s2)cc1 | -2% | nt | 0% | nt | 0% | 0%
CC1CCN(c2oc(-c3ccc(COc4ccccc4)o3)nc2C#N)CC1 | nt | nt | 1% | nt | nt | nt
O=C(CNC(=O)c1cccs1)OCc1c(F)cccc1Cl | -1% | nt | 15µM* | nt | ? | 0%
COc1cc(-c2csc(N3CCOCC3)n2)cc(OC)c1OC | -1% | -2% | -10% | 9% | 6% | 1%
Oc1ccc2ccccc2c1N=Nc1ccc(F)cc1 | 12% | nt | -20% | nt | -1% | 28%
COc1cc(SC)ccc1C(=O)Nc1ncc(Cl)cc1Cl | 1.6µM* | -1% | 2.4µM* | 13µM* | ? | 4µM*
COc1ccccc1-c1nnc(-c2ccc(N3CCOCC3)cc2)o1 | ? | 6% | 19µM* | 5.6µM* | 16% | ?
CCCCCN(C(=O)NC(=O)Nc1nncs1)S(C)(=O)=O | -6% | -4% | -1% | 7% | -6% | -1%
O=Cc1ccccc1OCCCOc1cccc2cccnc12 | 23% | nt | 13µM* | nt | 6% | 22%
COc1ccc(CCNC(=O)C2CC(c3cccc([N+](=O)[O-])c3)=NO2)cc1 (stereo unspecified) | ? | 10% | 15µM* | ? | 18% | ?
CCCCNC(=O)C1CC(c2cccc(F)c2)=NO1 (stereo unspecified) | ? | nt | 15µM* | nt | ? | ?
